Experimental data from PubChem BioAssay (NCI).
Compounds without any hit were thinned out: in the full panel of roughly 83,000, 20% have a hit.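 How to read the values: 0–100, growth inhibition (40 = 60% inhibited); 0, no net growth; -100 to 0, cell death (-40 = 40% of starting cells died; -100 = all dead).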 The source made the active and inactive calls. Rule for the calls: active = growth percent below 10; inactive = the rest.

Legend:
Assay in all cases: NCI-60 one-dose screen, 48 h (100 = growth as untreated, 0 = no growth, -100 = all killed)
Details in all cases: 10 µM unless noted
SK-MEL-2 melanoma = tested on: SK-MEL-2 melanoma
EKVX NSCLC = tested on: EKVX NSCLC
SN12C renal = tested on: SN12C renal
UO-31 renal = tested on: UO-31 renal
TK-10 renal = tested on: TK-10 renal
ACHN renal = tested on: ACHN renal
CAKI-1 renal = tested on: CAKI-1 renal
A498 renal = tested on: A498 renal
CCRF-CEM leukemia = tested on: CCRF-CEM leukemia
MOLT-4 leukemia = tested on: MOLT-4 leukemia
OVCAR-5 ovarian = tested on: OVCAR-5 ovarian
OVCAR-4 ovarian = tested on: OVCAR-4 ovarian
SK-OV-3 ovarian = tested on: SK-OV-3 ovarian
IGROV1 ovarian = tested on: IGROV1 ovarian
OVCAR-3 ovarian = tested on: OVCAR-3 ovarian
HS 578T breast = tested on: HS 578T breast
NCI/ADR-RES ovarian = tested on: NCI/ADR-RES ovarian
OVCAR-8 ovarian = tested on: OVCAR-8 ovarian
SR leukemia = tested on: SR leukemia
RPMI-8226 leukemia = tested on: RPMI-8226 leukemia

Measured: growth

O=C(CSc1nccc(Nc2ccc(S(=O)(=O)Nc3nccs3)cc2)n1)c1ccc(C(F)(F)F)cc1
inactive: SK-MEL-2 melanoma 102% | EKVX NSCLC 94.4% | SN12C renal 102% | UO-31 renal 69.2% | TK-10 renal 112% | ACHN renal 100% | CAKI-1 renal 90.1% | A498 renal 109% | CCRF-CEM leukemia 108% | MOLT-4 leukemia 112% | OVCAR-5 ovarian 111% | OVCAR-4 ovarian 106% | SK-OV-3 ovarian 96.9% | IGROV1 ovarian 91.1% | OVCAR-3 ovarian 112% | HS 578T breast 98.5% | NCI/ADR-RES ovarian 98.5%

Cc1ccc(-c2nc3c(c(-c4ccccc4)nn3-c3ccccc3)c(-c3ccc(O)cc3)c2C#N)cc1
inactive: SK-MEL-2 melanoma 78.7% | EKVX NSCLC 74.5% | SN12C renal 53.7% | UO-31 renal 39.4% | TK-10 renal 38.3% | ACHN renal 67.6% | CAKI-1 renal 50.4% | A498 renal 44.2% | CCRF-CEM leukemia 39.1% | OVCAR-8 ovarian 69% | OVCAR-5 ovarian 104% | OVCAR-4 ovarian 82.2% | SK-OV-3 ovarian 92.6% | IGROV1 ovarian 82.6% | OVCAR-3 ovarian 64.5% | HS 578T breast 24% | NCI/ADR-RES ovarian 81.4%

Cc1cccc2c3c(sc12)C(c1ccc(Cl)cc1)C(C#N)=C(/N=C/c1ccc(Cl)cc1)O3 (stereo not drawn)
inactive: SK-MEL-2 melanoma 43% | EKVX NSCLC 46.5% | SN12C renal 27.3% | UO-31 renal 37.9% | TK-10 renal 74.8% | ACHN renal 25.9% | SR leukemia 24.1% | OVCAR-8 ovarian 25% | OVCAR-5 ovarian 24.6% | OVCAR-4 ovarian 52.9% | SK-OV-3 ovarian 59% | IGROV1 ovarian 21.9% | HS 578T breast 14.3%
active: CAKI-1 renal 5.67% | A498 renal -4.07% | CCRF-CEM leukemia 5.88% | OVCAR-3 ovarian -2.5% | NCI/ADR-RES ovarian 9.29%

C=C(C)[C@@H]1CC[C@]2(N=C=O)CC[C@]3(C)[C@H](CC[C@@H]4[C@@]5(C)Cc6c([nH]c7ccccc67)C(C)(C)[C@@H]5CC[C@]43C)[C@@H]12
inactive: SK-MEL-2 melanoma 108% | EKVX NSCLC 89% | SN12C renal 72.4% | UO-31 renal 64.8% | TK-10 renal 21.1% | ACHN renal 99% | CAKI-1 renal 69.9% | A498 renal 137% | CCRF-CEM leukemia 67.6% | RPMI-8226 leukemia 18.8% | OVCAR-5 ovarian 92.9% | OVCAR-4 ovarian 72.7% | SK-OV-3 ovarian 89.4% | IGROV1 ovarian 84.3% | OVCAR-3 ovarian 89.2% | HS 578T breast 92% | NCI/ADR-RES ovarian 83.5%

COc1cc(C2CC(c3ccc(N(C)C)cc3)=NN2C(C)=O)cc(OC)c1OC (stereo not drawn)
inactive: SK-MEL-2 melanoma 37.1% | EKVX NSCLC 44.3% | SN12C renal 37.7% | UO-31 renal 45.7% | TK-10 renal 63.4% | ACHN renal 44.9% | CAKI-1 renal 27% | CCRF-CEM leukemia 11.8% | OVCAR-8 ovarian 38.9% | OVCAR-5 ovarian 54.5% | OVCAR-4 ovarian 51.5% | SK-OV-3 ovarian 24.9% | IGROV1 ovarian 30.4%
active: A498 renal -1.88% | SR leukemia -17.2% | OVCAR-3 ovarian -38.2% | HS 578T breast 0.792% | NCI/ADR-RES ovarian -24.4%

CCCCOc1nc2c(C)cccc2cc1-c1cc(-c2ccc(Cl)cc2)nc(-c2ccc(Cl)cc2)c1
inactive: SK-MEL-2 melanoma 102% | EKVX NSCLC 101% | SN12C renal 96% | UO-31 renal 95.6% | TK-10 renal 108% | ACHN renal 101% | CAKI-1 renal 93.9% | A498 renal 90.4% | CCRF-CEM leukemia 103% | SR leukemia 92.2% | OVCAR-8 ovarian 97.4% | OVCAR-5 ovarian 96.6% | OVCAR-4 ovarian 110% | SK-OV-3 ovarian 103% | IGROV1 ovarian 105% | OVCAR-3 ovarian 111% | HS 578T breast 92.4% | NCI/ADR-RES ovarian 108%

O=C(Nc1ccc(Cl)cc1F)c1cc(Cl)ccc1O
inactive: TK-10 renal 15.6% | CCRF-CEM leukemia 15.8% | OVCAR-5 ovarian 19.7% | OVCAR-4 ovarian 17.9%
active: SK-MEL-2 melanoma -28.3% | EKVX NSCLC 5.1% | SN12C renal -11% | UO-31 renal -14.6% | ACHN renal -1.72% | CAKI-1 renal 1.59% | A498 renal -51.8% | SR leukemia -21.2% | OVCAR-8 ovarian 8.56% | SK-OV-3 ovarian 9.05% | IGROV1 ovarian 8.98% | OVCAR-3 ovarian 2.51% | HS 578T breast -13.9% | NCI/ADR-RES ovarian 3.01%

COc1cc(C(=O)/C=C/c2c(Cl)nc3sccn23)cc(OC)c1OC
inactive: SK-MEL-2 melanoma 86.1% | EKVX NSCLC 90.7% | SN12C renal 66.3% | UO-31 renal 60.4% | TK-10 renal 106% | ACHN renal 86.4% | CAKI-1 renal 84.9% | A498 renal 88% | CCRF-CEM leukemia 48.7% | RPMI-8226 leukemia 40.8% | OVCAR-8 ovarian 85.9% | OVCAR-5 ovarian 92.6% | OVCAR-4 ovarian 90.6% | SK-OV-3 ovarian 83.3% | IGROV1 ovarian 79.8% | OVCAR-3 ovarian 64.5% | HS 578T breast 61% | NCI/ADR-RES ovarian 81.4%

Nc1nc(-c2cccc3ccccc23)cc2ccccc12
inactive: SK-MEL-2 melanoma 27.7% | EKVX NSCLC 46% | SN12C renal 35.8% | UO-31 renal 19.6% | TK-10 renal 55.8% | ACHN renal 36.6% | CAKI-1 renal 15.6% | CCRF-CEM leukemia 29% | OVCAR-8 ovarian 17.9% | OVCAR-5 ovarian 20.9% | OVCAR-4 ovarian 61.4%
active: A498 renal -19.8% | RPMI-8226 leukemia 4.38% | SK-OV-3 ovarian 8.91% | IGROV1 ovarian -48.5% | OVCAR-3 ovarian -32.2% | HS 578T breast -4.65% | NCI/ADR-RES ovarian 2.9%

COc1ccc(/C=C(\C#N)n2nnc3c(F)cccc32)cc1
inactive: SK-MEL-2 melanoma 24.1% | EKVX NSCLC 32.3% | SN12C renal 24.2% | UO-31 renal 39.4% | TK-10 renal 45.3% | ACHN renal 28.3% | CCRF-CEM leukemia 18.9% | MOLT-4 leukemia 14.4% | RPMI-8226 leukemia 17.9% | OVCAR-8 ovarian 16.3% | OVCAR-5 ovarian 15.7% | OVCAR-4 ovarian 37.8% | SK-OV-3 ovarian 39% | IGROV1 ovarian 13.2%
active: A498 renal -29.1% | OVCAR-3 ovarian -34% | HS 578T breast -4.6% | NCI/ADR-RES ovarian 0.281%

Cc1nc2ccccc2c(/C=C/c2ccc(Cl)cc2)c1C(=O)/C=C/c1ccc(C(F)(F)F)cc1
active: SK-MEL-2 melanoma -31.9% | EKVX NSCLC -60.1% | SN12C renal -70.7% | UO-31 renal -100% | TK-10 renal -82.8% | ACHN renal -100% | A498 renal -89.5% | CCRF-CEM leukemia 8.6% | MOLT-4 leukemia 0.0825% | RPMI-8226 leukemia -30.7% | OVCAR-8 ovarian 2.79% | OVCAR-5 ovarian -41.6% | OVCAR-4 ovarian -91% | SK-OV-3 ovarian -79.9% | IGROV1 ovarian -85.5% | OVCAR-3 ovarian -85.8% | HS 578T breast -17.3% | NCI/ADR-RES ovarian -5.17%

Cc1[nH]c(C(=O)Nc2ccc(C(=O)NCCN)cc2OC(C)C)c(Cl)c1Cl
inactive: SK-MEL-2 melanoma 98.6% | EKVX NSCLC 87.6% | SN12C renal 48.1% | UO-31 renal 57.1% | ACHN renal 40.7% | A498 renal 67.4% | OVCAR-5 ovarian 89.4% | SK-OV-3 ovarian 90.5% | IGROV1 ovarian 64.1% | HS 578T breast 35.1% | NCI/ADR-RES ovarian 91%
active: TK-10 renal -21.6% | CCRF-CEM leukemia -10.5% | MOLT-4 leukemia -27.7% | SR leukemia -51.3% | OVCAR-8 ovarian 9.08% | OVCAR-4 ovarian -12.2% | OVCAR-3 ovarian -6.76%

C[N+]1=C(/C=C/c2ccc(O)c3ncccc23)C(C)(C)c2ccccc21
inactive: SK-MEL-2 melanoma 44.9% | EKVX NSCLC 58.7% | SN12C renal 42.7% | UO-31 renal 30.6% | TK-10 renal 97.1% | ACHN renal 31% | A498 renal 101% | CCRF-CEM leukemia 75.8% | MOLT-4 leukemia 56.1% | RPMI-8226 leukemia 53.6% | OVCAR-8 ovarian 53.7% | OVCAR-5 ovarian 52.5% | OVCAR-4 ovarian 27.7% | SK-OV-3 ovarian 23% | IGROV1 ovarian 46% | OVCAR-3 ovarian 83% | HS 578T breast 49.2% | NCI/ADR-RES ovarian 14.6%

COc1ccc(N2C(=O)C(Oc3ccccc3)C2c2ccc(C)cc2)cc1 (stereo not drawn)
inactive: SK-MEL-2 melanoma 106% | EKVX NSCLC 88.8% | SN12C renal 104% | UO-31 renal 91.9% | TK-10 renal 126% | ACHN renal 95.7% | A498 renal 77.9% | CCRF-CEM leukemia 101% | MOLT-4 leukemia 101% | RPMI-8226 leukemia 106% | OVCAR-8 ovarian 91.8% | OVCAR-5 ovarian 100% | OVCAR-4 ovarian 93.4% | SK-OV-3 ovarian 106% | IGROV1 ovarian 102% | OVCAR-3 ovarian 112% | HS 578T breast 94% | NCI/ADR-RES ovarian 101%

C=C(C)C1CCC2(C)OC2C1 (stereo not drawn)
inactive: SK-MEL-2 melanoma 111% | EKVX NSCLC 87.4% | SN12C renal 108% | UO-31 renal 115% | TK-10 renal 100% | ACHN renal 104% | A498 renal 141% | CCRF-CEM leukemia 110% | MOLT-4 leukemia 90.7% | SR leukemia 116% | OVCAR-8 ovarian 113% | OVCAR-5 ovarian 102% | OVCAR-4 ovarian 94.6% | SK-OV-3 ovarian 116% | IGROV1 ovarian 89.5% | OVCAR-3 ovarian 123% | HS 578T breast 106% | NCI/ADR-RES ovarian 99.6%

Cc1ccc(/C=C2\Oc3ccc(O)c(O)c3C2=O)cc1
inactive: SK-MEL-2 melanoma 87.6% | EKVX NSCLC 19.7% | SN12C renal 62.8% | UO-31 renal 13.5% | TK-10 renal 98% | ACHN renal 29.1% | A498 renal 70.2% | CCRF-CEM leukemia 15.6% | MOLT-4 leukemia 29.6% | RPMI-8226 leukemia 51.1% | OVCAR-8 ovarian 44.5% | OVCAR-5 ovarian 68.5% | OVCAR-4 ovarian 43.7% | SK-OV-3 ovarian 63.6% | IGROV1 ovarian 38.1% | OVCAR-3 ovarian 11.7% | HS 578T breast 62.5% | NCI/ADR-RES ovarian 45.1%

CN1C(=C2C(=O)OC(C)(C)OC2=O)CCC1C(=O)NCc1ccc(Cl)cc1Cl (stereo not drawn)
inactive: SK-MEL-2 melanoma 91.7% | SN12C renal 93.3% | UO-31 renal 85% | TK-10 renal 93.8% | ACHN renal 97% | CAKI-1 renal 95% | A498 renal 59.5% | CCRF-CEM leukemia 86.4% | MOLT-4 leukemia 94.6% | SR leukemia 94.7% | RPMI-8226 leukemia 82.9% | OVCAR-5 ovarian 94.9% | OVCAR-4 ovarian 98.2% | SK-OV-3 ovarian 85.8% | IGROV1 ovarian 99.8% | OVCAR-3 ovarian 101% | HS 578T breast 97.5% | NCI/ADR-RES ovarian 101%
